Reference: PubChem BioAssay (Tox21)
Inconclusive results are not listed. Calls of active or inactive are those of the source. Unless noted, the call rests on the fitted dose curve; in most records, active means well fitted curve in the direction sought with a large enough effect in the repeat runs; inconclusive means weak or mixed curves; inactive means no such curve, though single readings can be large; an effect the other way counts as inactive or inconclusive.

Experiments:
[1] = qHTS assay to identify small molecule antagonists of the estrogen receptor alpha (ER-alpha) signaling pathway using the BG1 cell line in the presence of 0.1 nM 17-beta-estradiol - cell viability counter screen (AID 1259241); further: nearly all actives have a fitted effect of over 40% in size
Method in brief: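 In this screen, hormone-deprived VM7Luc4E2 cells were seeded at 4,000 per well, dosed with compound and 0.1 nM estradiol final, and incubated 22 hr at 37C and 5% CO2; fluorogenic live-cell protease signal reported viability.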

[2] = qHTS assay to identify small molecule antagonists of the androgen receptor (AR) signaling pathway using the MDA cell line in the presence of 0.5 nM R1881 - cell viability counter screen (AID 1259242); further: nearly all actives have a fitted effect of over 45% in size
Method in brief: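 Live-cell protease activity was measured by CellTiter-Fluor fluorescence after 30 min. Before that, MDA-kb2 MMTV-luciferase cells had 16 hr at 37C without CO2, exposed to test compounds and 0.5 nM R1881 final.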

[3] = qHTS assay to identify small molecule phospholipidosis (PLD) inducers (AID 1259344; active means well fitted curve in the direction sought with a large enough effect; an effect the other way counts as inactive or inconclusive)
Method in brief: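 Read-out is LipidTOX Red fluorescence (ex 595/em 615) imaged in HepG2 cells after 24 h compound exposure at 37 C, with Hoechst nuclear counterstain (ex 352/em 461) allowing per-cell normalisation.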

[4] = qHTS assay to identify small molecule HDAC inhibitors (AID 1259364); further: top concentration of the series differs between compounds; nearly all actives have a fitted effect of over 45% in size
Method in brief: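 Luminescence read after 30 min room-temperature HDAC-Glo incubation measures cellular class I/II HDAC activity. Compounds were applied for 2 hr at 37 C to HCT-116 wild-type cells seeded the day before.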

[5] = qHTS assay to identify small molecule agonists of the sonic hedgehog signaling (Shh) pathway - cell viability counter screen (AID 1259366); further: nearly all actives have a fitted effect of over 50% in size
Method in brief: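 In quantitative high-throughput format, 3T3 Gli1-Luc cells were exposed to compounds for 24hr and multiplexed for viability using CellTiter-Fluor, incubated 1hr at 37C before the fluorescence read.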

[6] = qHTS assay to identify small molecule antagonists of the sonic hedgehog signaling (Shh) pathway - cell viability counter screen (AID 1259367); further: nearly all actives have a fitted effect of over 55% in size
Method in brief: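 Fluorescence read-out (CellTiter-Fluor, 1 hr at 37C) taken after 23 hr compound treatment of 3T3 Gli1-Luc cells stimulated with conditioned medium. Cells were seeded at 2,000 per well and pre-incubated 4 hr.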

[7] = qHTS assay to identify small molecule agonists of the sonic hedgehog signaling (Shh) pathway (AID 1259368; calls by dose curve;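 further: NIH/3T3-derived 3T3Gli1-Luc cells carrying a stable Gli1-driven firefly luciferase reporter; series mostly up to about 92 µM; nearly all actives have a fitted effect of over 15% in size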)
Method in brief: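 Luminescence was read after 30 min at room temperature with luciferase reagent. Before that, 3T3Gli1-Luc cells (NIH/3T3 clone, stable Gli1-Luc reporter; 2,000/well) were exposed to compounds for 24 hr at 37C, 5% CO2, compounds being added 4 hr post-plating.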

[8] = qHTS assay to identify small molecule antagonists of the sonic hedgehog signaling (Shh) pathway (AID 1259369; calls by dose curve; further: nearly all actives have a fitted effect of over 45% in size)
Method in brief: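 Antagonist mode: compound added to 3T3 Gli1-Luc cells followed by conditioned-medium stimulation, 24 h at 37 C, 5% CO2. Inhibition taken as loss of Gli1-driven luciferase luminescence.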

[9] = qHTS assay to identify small molecule agonists of the androgen receptor (AR) signaling pathway in the presence of an antagonist - cell viability counter screen (AID 1259379);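 further: MDA-kb2 human breast cancer cells carrying an MMTV luciferase reporter; series mostly up to about 92 µM; nearly all actives have a fitted effect of over 25% in size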
Method in brief: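 Cytotoxicity counter-screen run in the same wells as the nilutamide-challenged (3.0 µM final) AR agonist assay in MDA-kb2 cells. Compounds tested at 15 concentrations for 16 h, 37 °C without CO2; CellTiter-Fluor fluorescence read.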

[10] = qHTS assay to identify small molecule agonists of the estrogen receptor beta (ER-beta) signaling pathway - cell viability counter screen (AID 1259380); further: nearly all actives have a fitted effect of over 30% in size
Method in brief: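 Cell viability counter screen: CellTiter-Glo luminescence (30 min, room temperature) measured in the same wells as the beta-lactamase readout, after 16 hr compound exposure at 37C of ER-beta-bla HEK293T cells in 2% charcoal-stripped FBS medium.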

[11] = qHTS assay to identify small molecule antagonists of the estrogen receptor beta (ER-beta) signaling pathway - cell viability counter screen (AID 1259382);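 further: HEK293T cells carrying ER-beta-UAS-bla reporter stimulated with estradiol; series mostly up to about 92 µM; nearly all actives have a fitted effect of over 55% in size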
Method in brief: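 Cytotoxicity was measured in the same wells by CellTiter-Glo luminescence after 30 min at room temperature. Cells were ER-beta-bla HEK293T in charcoal-stripped serum, given compound together with 1 nM E2 and incubated 16 h at 37C.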

[12] = qHTS assay to identify small molecule agonists or antagonists of the thyroid stimulating hormone receptor (TSHR) signaling pathway - wild type cell line counter screen (AID 1259384; calls by dose curve)
Method in brief: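 Wild-type Hek293 cells, 800/well, 18 h at 37C, then compound with Ro20-1724 for 30 min RT. cAMP by HTRF (cAMP-d2/anti-cAMP cryptate), 1 h RT, fluorescence read. 15 concentrations, triplicates.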

[13] = target: Thyrotropin receptor (Homo sapiens) (UniProt P16473); experiment: qHTS assay to identify small molecule antagonists of the thyroid stimulating hormone receptor (TSHR) signaling pathway (AID 1259385; calls by dose curve; further: nearly all actives have a fitted effect of over 20% in size)
Sequence of Thyrotropin receptor (Homo sapiens) (P16473 whole entry, looked up): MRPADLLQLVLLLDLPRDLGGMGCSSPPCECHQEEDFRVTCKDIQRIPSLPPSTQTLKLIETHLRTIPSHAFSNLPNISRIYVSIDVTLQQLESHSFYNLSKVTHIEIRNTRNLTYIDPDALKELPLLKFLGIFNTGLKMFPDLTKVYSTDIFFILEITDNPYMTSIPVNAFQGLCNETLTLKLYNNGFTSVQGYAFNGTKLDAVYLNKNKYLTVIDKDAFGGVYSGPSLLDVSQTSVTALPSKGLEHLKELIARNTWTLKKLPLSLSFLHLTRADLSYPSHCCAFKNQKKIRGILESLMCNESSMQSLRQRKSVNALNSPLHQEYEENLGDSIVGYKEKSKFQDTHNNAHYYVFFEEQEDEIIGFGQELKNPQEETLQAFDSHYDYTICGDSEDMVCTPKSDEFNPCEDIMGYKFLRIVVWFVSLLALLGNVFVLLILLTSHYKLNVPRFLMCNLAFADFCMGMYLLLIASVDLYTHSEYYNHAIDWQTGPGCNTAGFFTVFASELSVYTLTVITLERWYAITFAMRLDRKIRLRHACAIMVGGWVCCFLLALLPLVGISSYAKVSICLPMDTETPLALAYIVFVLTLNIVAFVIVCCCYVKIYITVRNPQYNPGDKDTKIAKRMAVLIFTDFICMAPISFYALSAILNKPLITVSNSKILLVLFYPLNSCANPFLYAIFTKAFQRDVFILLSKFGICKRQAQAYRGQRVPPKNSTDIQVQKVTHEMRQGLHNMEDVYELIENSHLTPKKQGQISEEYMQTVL
Method in brief: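 TSHR-HEK293 cells (800/well) plated 18 h, then compounds with Ro20-1724 and TSH at 1.5 ng/mL final, 30 min at room temperature. cAMP quantified by HTRF (cAMP-d2/anti-cAMP-cryptate, 1 h); 15 concentrations in triplicate.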

[14] = qHTS assay to identify small molecule agonists of the estrogen receptor alpha (ER-alpha) signaling pathway in the presence of an antagonist - cell viability counter screen (AID 1259386); further: series mostly up to about 92 µM; nearly all actives have a fitted effect of over 30% in size
Method in brief: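 Compounds tested at 15 concentrations for 22 h at 37C alongside 10.0nM (final) ICI-182,780 antagonist, in VM7Luc4E2 cells grown in phenol red-free, charcoal-stripped medium. Viability read by CellTiter-Fluor fluorescence after 1 h reagent incubation.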

[15] = target: Estrogen receptor (Homo sapiens) (UniProt P03372); experiment: qHTS assay to identify small molecule antagonists of the estrogen receptor alpha (ER-alpha) signaling pathway using the BG1 cell line in the presence of 0.1 nM 17-beta-estradiol (AID 1259244); further: nearly all actives have a fitted effect of over 50% in size
Sequence of Estrogen receptor (Homo sapiens) (P03372 whole entry, looked up): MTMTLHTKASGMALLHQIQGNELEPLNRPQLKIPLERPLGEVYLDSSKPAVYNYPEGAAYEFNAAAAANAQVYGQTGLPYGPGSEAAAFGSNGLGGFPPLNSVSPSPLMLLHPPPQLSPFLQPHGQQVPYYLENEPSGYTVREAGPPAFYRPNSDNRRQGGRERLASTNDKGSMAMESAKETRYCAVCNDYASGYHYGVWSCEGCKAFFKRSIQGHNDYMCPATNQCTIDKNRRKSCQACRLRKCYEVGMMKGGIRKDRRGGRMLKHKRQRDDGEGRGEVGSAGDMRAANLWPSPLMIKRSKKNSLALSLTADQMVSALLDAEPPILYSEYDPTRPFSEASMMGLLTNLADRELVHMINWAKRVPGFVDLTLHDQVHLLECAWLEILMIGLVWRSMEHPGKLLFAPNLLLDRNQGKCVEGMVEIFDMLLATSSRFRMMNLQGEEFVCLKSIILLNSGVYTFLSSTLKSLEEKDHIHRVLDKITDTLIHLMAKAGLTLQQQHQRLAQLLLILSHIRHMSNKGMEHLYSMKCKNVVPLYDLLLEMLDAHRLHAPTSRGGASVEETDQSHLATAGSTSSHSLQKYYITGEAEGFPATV
Method in brief: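 Luciferase luminescence (ONE-Glo, 30 min at room temperature) was read after 22 hr at 37C exposure to compounds plus 17beta-estradiol at 0.1 nM final. Cells were VM7Luc4E2 with endogenous ER-alpha and an ERE-driven luciferase, pre-cultured 5 days in hormone-depleted medium.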

[16] = qHTS assay to identify small molecule HDAC inhibitors - cell viability counter screen (AID 1259365); further: series mostly up to about 92 µM; nearly all actives have a fitted effect of over 50% in size
Method in brief: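 Measured quantity is CellTiter-Glo luminescence from wild-type HCT-116 cells after compound incubation of 2hr at 37C, 5% CO2; reagent developed 30min at room temperature.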

[17] = target: Estrogen receptor (Homo sapiens) (UniProt P03372); experiment: qHTS assay to identify small molecule agonists of the estrogen receptor alpha (ER-alpha) signaling pathway in the presence of an antagonist (AID 1259383; calls by dose curve; further: top concentration of the series differs between compounds; nearly all actives have a fitted effect of over 15% in size)
Method in brief: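 Agonist-mode confirmation run in the presence of 10.0nM (final) ICI-182,780 antagonist. The reporter was ERE-driven luciferase in VM7Luc4E2 cells, grown in charcoal-stripped serum. Cells were exposed to 15-concentration compound series for 22hr, then ONE-Glo luminescence was read.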

[18] = target: Estrogen receptor beta (Homo sapiens) (UniProt Q92731); experiment: qHTS assay to identify small molecule agonists of the estrogen receptor beta (ER-beta) signaling pathway (AID 1259377; active means well fitted activation curve with a large enough effect in the signal ratio in the repeat runs, not every such curve was filed as active; the % refers to the signal ratio)
Sequence of Estrogen receptor beta (Homo sapiens) (Q92731 whole entry, looked up): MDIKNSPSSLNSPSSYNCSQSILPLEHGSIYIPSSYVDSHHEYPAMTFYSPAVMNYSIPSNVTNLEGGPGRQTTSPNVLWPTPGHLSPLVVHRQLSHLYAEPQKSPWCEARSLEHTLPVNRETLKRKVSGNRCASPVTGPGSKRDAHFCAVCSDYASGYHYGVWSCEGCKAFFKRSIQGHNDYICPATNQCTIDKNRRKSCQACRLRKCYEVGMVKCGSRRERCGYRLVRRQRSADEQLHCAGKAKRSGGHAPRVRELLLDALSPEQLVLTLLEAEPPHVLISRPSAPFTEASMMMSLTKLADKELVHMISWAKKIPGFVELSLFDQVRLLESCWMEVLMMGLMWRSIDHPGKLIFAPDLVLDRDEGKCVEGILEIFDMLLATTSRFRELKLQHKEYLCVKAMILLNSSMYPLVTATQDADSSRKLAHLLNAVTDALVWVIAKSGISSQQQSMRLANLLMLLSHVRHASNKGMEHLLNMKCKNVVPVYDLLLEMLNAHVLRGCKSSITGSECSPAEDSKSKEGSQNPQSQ
Method in brief: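 Reporter cells (HEK293T, ER-beta-UAS-bla) receive compounds or DMSO after a 6 hr pre-incubation. They then incubate 16 hr at 37C/5% CO2, and fluorescence from LiveBLAzer B/G substrate is measured after 2 hours at room temperature.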

[19] = target: Androgen receptor (Homo sapiens) (UniProt P10275); experiment: qHTS assay to identify small molecule antagonists of the androgen receptor (AR) signaling pathway using the MDA cell line in the presence of 0.5 nM R1881 (AID 1259243); further: nearly all actives have a fitted effect of over 50% in size
Sequence of Androgen receptor (Homo sapiens) (P10275 whole entry, looked up): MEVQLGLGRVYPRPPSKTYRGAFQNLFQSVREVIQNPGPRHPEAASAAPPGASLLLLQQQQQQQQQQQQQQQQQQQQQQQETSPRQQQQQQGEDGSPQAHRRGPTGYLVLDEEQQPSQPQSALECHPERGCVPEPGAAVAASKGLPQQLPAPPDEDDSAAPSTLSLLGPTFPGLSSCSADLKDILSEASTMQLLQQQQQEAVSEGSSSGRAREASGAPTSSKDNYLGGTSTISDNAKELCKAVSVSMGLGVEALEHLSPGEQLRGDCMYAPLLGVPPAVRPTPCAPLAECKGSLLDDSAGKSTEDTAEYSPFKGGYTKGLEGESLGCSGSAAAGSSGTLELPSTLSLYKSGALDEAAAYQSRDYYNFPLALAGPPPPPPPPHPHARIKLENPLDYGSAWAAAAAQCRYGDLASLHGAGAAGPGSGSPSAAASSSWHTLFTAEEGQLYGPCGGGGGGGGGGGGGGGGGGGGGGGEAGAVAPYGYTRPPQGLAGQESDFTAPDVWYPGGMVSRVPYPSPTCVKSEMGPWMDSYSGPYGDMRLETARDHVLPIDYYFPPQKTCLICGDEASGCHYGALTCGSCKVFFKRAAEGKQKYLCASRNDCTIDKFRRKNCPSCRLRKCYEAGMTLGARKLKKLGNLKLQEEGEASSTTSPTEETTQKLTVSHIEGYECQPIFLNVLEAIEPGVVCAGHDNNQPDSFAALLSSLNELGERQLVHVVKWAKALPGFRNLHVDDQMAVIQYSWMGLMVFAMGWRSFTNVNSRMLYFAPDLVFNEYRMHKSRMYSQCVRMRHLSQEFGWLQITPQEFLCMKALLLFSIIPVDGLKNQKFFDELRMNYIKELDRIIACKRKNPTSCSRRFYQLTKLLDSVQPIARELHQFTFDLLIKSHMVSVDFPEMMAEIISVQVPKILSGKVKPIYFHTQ
Method in brief: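 Luminescent reporter readout (ONE-Glo, 30 min, room temperature) after 16 hr co-treatment of MDA-kb2 cells with test compounds and 0.5 nM R1881 final, at 37C without CO2. The MMTV-driven luciferase responds to both AR and GR.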
On the % scale 0 is the no-effect control and ±100 the full control effect.

Cc1cc(C)nc(NS(=O)(=O)c2ccc(N)cc2)n1
inactive: Potency [1] | Potency [2] | Potency [3] | Potency [4] | Potency [5] | Potency [6] | outcome [7] | Potency [8] | Potency [9] | Potency [10] | Potency [11] | Potency [12] | Potency [13] | Potency [14]

O=C1NC(=O)C(c2ccccc2)(c2ccccc2)N1
inactive: Potency [1] | Potency [2] | Potency [3] | Potency [4] | Potency [5] | Potency [6] | outcome [7] | Potency [8] | Potency [9] | Potency [10] | Potency [11] | Potency [12] | Potency [13] | Potency [14]

Cc1cccc(C)c1
inactive: Potency [1] | Potency [2] | Potency [15] | Potency [4] | Potency [16] | Potency [5] | Potency [6] | outcome [7] | Potency [8] | Potency [9] | Potency [10] | Potency [11] | Potency [17] | Potency [12] | Potency [13] | Potency [14]

Nc1ccc(S(N)(=O)=O)cc1
inactive: Potency [1] | Potency [2] | Potency [3] | Potency [16] | Potency [5] | Potency [6] | outcome [7] | Potency [8] | Potency [18] | Potency [9] | Potency [10] | Potency [11] | Potency [12] | Potency [13]

O=CC(=O)c1ccccc1
inactive: Potency [1] | Potency [2] | Potency [15] | Potency [5] | Potency [6] | outcome [7] | Potency [8] | Potency [18] | Potency [9] | Potency [10] | Potency [11] | Potency [17] | Potency [12]

C=C(C)C(=O)OCC(C)O (centres undefined)
inactive: Potency [1] | Potency [2] | Potency [15] | Potency [4] | Potency [16] | Potency [5] | Potency [6] | outcome [7] | Potency [8] | Potency [18] | Potency [9] | Potency [10] | Potency [11] | Potency [17] | Potency [12] | Potency [13]

Nc1ccc2c(c1)CN1C(=O)c3ccccc3C1=N2
inactive: activity, negative = inhibition [19] 57.2% [at 19 µM]

COc1cccc(O)c1O
inactive: Potency [19]
